KB-V1 cytotox: kills drug-selected multidrug resistant KB-V1 cells; 400,000 compounds, 3.4% hits; KB-V1 MDR cells viability, CellTiter-Glo, 72 h; Potency, µM (top dose mostly 46.1 µM), hits mostly cytotoxic; AID 1347076; also: % is scaled to controls: 0 for no effect and ±100 for the full control effect; nearly all actives have a fitted effect of over 60% in size
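Luminescent ATP read-out (CellTiter-Glo, 10 min) measures survival of drug-selected KB-V1 MDR cells after 72 h, 37 degrees C compound exposure. Medium: phenol-red-free DMEM, 10% FBS. Values from fitted concentration-response curves.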
KB-3-1 tox: kills parental KB-3-1 adenocarcinoma cells; KB-3-1 viability, CellTiter-Glo ATP luminescence, 72 h; Potency, µM (doses to about 46.1 µM), most hits filed as cytotoxic; AID 1347075; 400,000 compounds, 1.4% hits; also: % is scaled to controls: 0 for no effect and ±100 for the full control effect; nearly all actives have a fitted effect of over 60% in size
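Cells are dispensed, compounds pinned in, plates held at 37 °C for 72 h, then CellTiter-Glo is added and luminescence read after 10 minutes. Cell line: parental KB-3-1 in phenol-red-free DMEM, 10% FBS.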
ATXN viability: cell viability loss in ATXN counter-screen; S2 cells (HEK-293 line with an ATXN2-luciferase reporter) viability, CellTiter-Fluor protease fluorescence, 24 h; Potency, µM (series often up to 56.7 µM), actives largely listed as cytotoxic; 400,000 compounds, 0.49% hits; also: nearly all actives have a fitted effect of over 40% in size
ATXN2 expr inh: inhibitors of ATXN2 expression | Potency, µM (top dose mostly 57 µM), without a hit: top-dose activity change, negative = inhibition, hits mostly inhibitors | HEK-293 ATXN2-luciferase reporter, luminescence, 24 h | 360,000 compounds, 0.72% hits; also: % is scaled to controls: 0 for no effect and ±100 for the full control effect; nearly all actives have a fitted effect of over 55% in size
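qHTS (up to 57 uM final) was run with 24 h compound exposure of reporter cells at 37 °C. Each well was multiplexed: SteadyGlo luminescence measured ATXN2-luciferase expression after a fluorogenic Gly-Phe-AFC viability readout (25 uM final).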
HT1080 IDH1KD tx: toxicity to HT-1080 IDH1 knockdown cells (counter line) | HT-1080 IDH1 knockdown viability, ATP luminescence, 48 h | Potency, µM (series often up to 46.1 µM), without a hit: at the top dose activity, negative = toxicity, actives largely listed as cytotoxic | 360,000 compounds, 2% hits | AID 686971;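 also: 0% = DMSO wells and -100% = cell-free medium wells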
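After a 2 h attachment period, IDH1KD HT-1080 cells took pin-transferred compound for 48 h at 37 °C; ATP-based luminescence after 10 min room-temperature reagent incubation reported viability.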
HT1080-NT tox: kills 2HG-producing HT-1080-NT fibrosarcoma cells. 360,000 compounds, 1.6% hits. HT-1080-NT fibrosarcoma viability, CellTiter-Glo ATP luminescence, 48 h. Potency, µM (series often up to 46.1 µM), inactives show top-dose activity, negative = less viability, hits mostly cytotoxic. AID 686970;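 also: NT is the 2HG producing partner of a matched IDH1 knockdown line; 0% = DMSO-treated cells and -100% = media-only wells without cells; nearly all actives have a fitted effect of over 55% in size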
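Luminescent CellTiter-Glo readout after 48 hours of compound exposure at 37 degrees C defined viability of HT-1080-NT cells. Activity was normalized to DMSO wells and cell-free media wells; concentration-response curves were fitted and assigned curve classes.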
An asterisk follows results filed as active; [ ] = another dose, or the depositor's remark. An excerpt weighted towards active compounds, which were near 6.2% of everything screened. Calls follow the shape of the dose curve; as a rule, active = well fitted curve in the direction sought with a large enough effect; inconclusive = small, poorly fitted or top-dose-only effect, or another doubt; inactive = no such curve, though single readings can be large; an effect the other way counts as inactive or inconclusive. Potency is read from the fitted curve at half-maximal effect.

Results for O=C(CCCCCn1c(=O)[nH]c2ccccc2c1=O)NCc1cccc(Cl)c1 ?
KB-V1 cytotox: inactive; KB-3-1 tox: inactive

How did CC1CCCN(C(=O)CCCn2c(=S)[nH]c3ccccc3c2=O)C1 (stereo not given) do in these assays?
KB-V1 cytotox: 8.2µM*; KB-3-1 tox: inactive; ATXN viability: inactive; ATXN2 expr inh: -4.6%; HT1080 IDH1KD tx: 13.4%; HT1080-NT tox: 1.7%

Results for COC(=O)c1cc(Cl)ccc1OC ?
ATXN viability: inactive; ATXN2 expr inh: 6.8%

How did COc1ccc(/C=C/C(=O)c2ccc([N+](=O)[O-])o2)cc1OC do in these assays?
KB-V1 cytotox: inconclusive; KB-3-1 tox: inconclusive; ATXN viability: inconclusive; ATXN2 expr inh: 8.91µM*; HT1080 IDH1KD tx: inconclusive; HT1080-NT tox: inconclusive

Results for Cc1ccc(S(=O)(=O)N2CCCC(c3nc(-c4ccc(C)o4)no3)C2)cc1 (stereo not given) ?
KB-V1 cytotox: inactive; KB-3-1 tox: inactive; ATXN viability: inactive; ATXN2 expr inh: -13.5%; HT1080 IDH1KD tx: -1.8%; HT1080-NT tox: -18.8%

How did O=C(CSc1ccccc1)N1CCN(c2ccccn2)CC1 do in these assays?
KB-V1 cytotox: inactive; KB-3-1 tox: inactive; ATXN viability: inactive; ATXN2 expr inh: 21.1%; HT1080 IDH1KD tx: 11.7%; HT1080-NT tox: -0.8%

Results for COc1ccc(Br)cc1C(=O)Nc1cccc2ccc(C)nc12 ?
KB-V1 cytotox: inactive; KB-3-1 tox: inactive; ATXN viability: inactive; ATXN2 expr inh: -1.8%

How did CCN(CC)CCNC(=O)c1c(C)n(-c2ccccc2)c2cc(Br)c(OC)cc12 do in these assays?
KB-V1 cytotox: inactive; KB-3-1 tox: inconclusive; ATXN viability: inconclusive; ATXN2 expr inh: inconclusive; HT1080 IDH1KD tx: 16.4µM*; HT1080-NT tox: inconclusive

How did Oc1ccc(Br)cc1-c1cc(-c2ccccc2)n[nH]1 do in these assays?
KB-V1 cytotox: inactive; KB-3-1 tox: inactive; ATXN viability: inactive; ATXN2 expr inh: 5.3%; HT1080 IDH1KD tx: 20.6µM*; HT1080-NT tox: 29.1µM*

Results for COc1cc2c(NC3CCN(C(C)C)CC3)nc(N3CCCN(C)CC3)nc2cc1OCCOCCN1CCCC1 ?
KB-V1 cytotox: inactive; KB-3-1 tox: 11.6µM*

How did O=c1[nH]c(CSc2ccccn2)nc2c1cnn2-c1ccccc1 do in these assays?
KB-V1 cytotox: 20.6µM*; KB-3-1 tox: inactive; ATXN viability: inactive; ATXN2 expr inh: 15.7%; HT1080 IDH1KD tx: 1.1%; HT1080-NT tox: 0.4%

Results for CC1(C)CC(=O)C2=C(C1)c1c(ccc3ncccc13)NC2c1cccs1 (stereo not given) ?
KB-V1 cytotox: 5.8µM*; KB-3-1 tox: 3.66µM*; ATXN viability: inconclusive; ATXN2 expr inh: 4.6%; HT1080 IDH1KD tx: 4.11µM*; HT1080-NT tox: 3.26µM*

Results for COc1ccc(Oc2nc3c(c(=O)n(Cc4ccccc4Cl)c(=O)n3C)n2C)cc1 ?
KB-V1 cytotox: inconclusive; KB-3-1 tox: inconclusive; ATXN viability: inactive; ATXN2 expr inh: 3.3%

Results for O=C(c1cccc(S(=O)(=O)N2CCOCC2)c1)N(CCc1ccccc1)Cc1ccccc1 ?
KB-V1 cytotox: inactive; KB-3-1 tox: inconclusive; ATXN viability: inconclusive; ATXN2 expr inh: inconclusive; HT1080 IDH1KD tx: 1.1%; HT1080-NT tox: -2.0%

How did O=C(NC1CCCCCC1)c1c2c(nc3ccccc13)CCN(Cc1ccccc1)C2 do in these assays?
KB-V1 cytotox: inactive; KB-3-1 tox: inactive; ATXN viability: inconclusive; ATXN2 expr inh: 4.3%; HT1080 IDH1KD tx: 16.3%; HT1080-NT tox: 14.2%

How did CC(NCc1ccc(OCc2ccc(Cl)cc2)cc1)C(O)c1ccccc1 (stereo not given) do in these assays?
KB-V1 cytotox: inconclusive; KB-3-1 tox: inconclusive; ATXN viability: inconclusive; ATXN2 expr inh: inconclusive; HT1080 IDH1KD tx: 18.4µM*; HT1080-NT tox: 23.1µM*

What do the screens show for `COc1ccc(C(=O)CN2CCN(CCN3C(=O)c4cccc5cccc(c45)C3=O)CC2)cc1`?
KB-V1 cytotox: inactive; KB-3-1 tox: inactive; ATXN viability: inactive; ATXN2 expr inh: -36.6%; HT1080 IDH1KD tx: -29.7%; HT1080-NT tox: -26.9%

How did CCOc1ccc(Nc2nc(NCC3CCCO3)c3ccccc3n2)cc1 (stereo not given) do in these assays?
KB-V1 cytotox: inconclusive; KB-3-1 tox: inconclusive; ATXN viability: inconclusive; ATXN2 expr inh: inconclusive; HT1080 IDH1KD tx: inconclusive; HT1080-NT tox: 18.4µM*

What do the screens show for `CN(CC(=O)Nc1cccc(F)c1)C(=O)c1ccc2c(c1)CC(c1ccccc1)OC2=O` (stereo not given)?
KB-V1 cytotox: inconclusive; KB-3-1 tox: 18.4µM*; ATXN viability: inconclusive; ATXN2 expr inh: -36.5%; HT1080 IDH1KD tx: 16.4µM*; HT1080-NT tox: inconclusive

Results for COc1ccc(CNCc2c(C(=O)O)n(Cc3ccc(F)cc3)c3cc(C)ccc23)cc1OC ?
KB-V1 cytotox: inactive; KB-3-1 tox: inconclusive; ATXN viability: inconclusive; ATXN2 expr inh: -12.8%

What do the screens show for `COCCN1CCN(C(=O)c2cnn(-c3nccc(-c4ccccc4F)n3)c2-c2ccco2)CC1`?
ATXN viability: inactive

How did c1ccc(CCNc2c3c(nc4ncnn24)CCC3)cc1 do in these assays?
KB-V1 cytotox: 11.6µM*; KB-3-1 tox: inactive; ATXN viability: inactive; ATXN2 expr inh: -6.1%; HT1080 IDH1KD tx: -6.0%; HT1080-NT tox: 2.1%

How did CCS(=O)(=O)N1Cc2ccccc2CC1C(=O)Nc1ncc(C)s1 (stereo not given) do in these assays?
KB-V1 cytotox: inconclusive; KB-3-1 tox: inactive; ATXN viability: inconclusive; HT1080 IDH1KD tx: 6.4%; HT1080-NT tox: -5.5%

Results for O=C1C[C@H]2C=CCc3cccc(c32)CN1Cc1cccc(F)c1 ?
KB-V1 cytotox: inactive; KB-3-1 tox: inactive

How did O=C(CC1(O)C(=O)N(CCc2ccccc2)c2ccccc21)c1ccccn1 (stereo not given) do in these assays?
KB-V1 cytotox: inactive; KB-3-1 tox: inactive; ATXN viability: inactive; ATXN2 expr inh: -7.2%; HT1080 IDH1KD tx: 24.6%; HT1080-NT tox: 15.1%

What do the screens show for `O=C(c1ccc(CS(=O)c2ccccc2Cl)o1)N1CCN(c2ccccc2)CC1` (stereo not given)?
KB-V1 cytotox: inconclusive; KB-3-1 tox: 1.03µM*; ATXN viability: inactive; ATXN2 expr inh: inconclusive; HT1080 IDH1KD tx: 0.517µM*; HT1080-NT tox: inconclusive

What do the screens show for `Cc1ccccc1C(=O)N1CC/C(=N\OS(=O)(=O)O)c2ccc(Cl)cc21`?
ATXN viability: inactive; ATXN2 expr inh: -1.9%

Screening results from PubChem BioAssay.
